Experimental findings from PubChem BioAssay (NCI) are described below.

Common to all, as to assay: NCI-60 one-dose screen, 48 h (100 = growth as untreated, 0 = no growth, -100 = all killed)
Holding throughout (conditions): 10 µM unless noted

For assay [1], the system named is RPMI-8226 leukemia.
Assay [2] concerns OVCAR-8 ovarian.
Assay [3] concerns OVCAR-5 ovarian.
In assay [4] the test system is OVCAR-4 ovarian.
Assay [5] has as its system SK-OV-3 ovarian.
In assay [6] the test system is IGROV1 ovarian.
Assay [7] has as its system OVCAR-3 ovarian.
Assay [8] concerns HS 578T breast.
Assay [9] deals with NCI/ADR-RES ovarian.
Assay [10] deals with T-47D breast.

About 83,000 compounds went through this panel and 20% of them were active in at least one assay; those are over-represented in the sample as a whole.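 Values shown are percent growth following 48 h exposure of cells in 96-well plates to a single concentration of compound; below 10 was considered active.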 A number with no mark means an inactive call. Active and inactive are the calls of the source.

Turning to `COc1cc2nc(-c3cccc4cccnc34)nc(NC3CCN(Cc4ccccc4)CC3)c2cc1OC`, the growth is -48.7% (active) in assay [1]; -55% (active) in assay [2]; -90.6% (active) in assay [3]; -91.1% (active) in [4]; -74.7% (active) in assay [5]; -61.5% (active) in [6]. Moreover, the growth in [7] is -85.9% (active); in assay [8] it was -41.7% (active); in assay [9] it was 6.52% (active); in assay [10], -64.4% (active).
For `O=c1oc2ccc(-c3ccc(F)cc3F)cc2c(=O)n1-c1cccc(C(F)(F)F)c1`, the growth in [1] is -6.6% (active); in [2], 8.92% (active); in assay [3], 12.1%; in [4] it was 19.2%; in [5] it was -9.56% (active); in assay [6] it was 20.5%. In addition, the growth in assay [7] is 7.84% (active); in assay [8], 8.28% (active); in assay [9], 7.17% (active); in [10] it was -13.7% (active).
For `O=C1C(=O)c2c(ccc3ccccc23)-c2ccccc21`, the growth is 4.32% (active) in assay [1]; 2.95% (active) in assay [2]; -22.4% (active) in [3]; -95.3% (active) in assay [4]; 91.5% in assay [5]; -21.4% (active) in assay [6]. The growth in [7] is -25.5% (active); in [8] it was -8.76% (active); in [9], -1.89% (active); in assay [10], -48.6% (active).
In the case of `COc1ccc(C2Nc3ncnc(N)c3N=C3c4ccccc4C(=O)C32)cc1` (stereo not given), the growth in [1] was 80%; in assay [2] it was 108%; in [3], 98.1%; in assay [4], 82.8%; in [5] it was 84.7%; in assay [6], 79.4%. Moreover, the growth was 83.9% in assay [7], 94.5% in assay [8], 105% in [9] and 80.8% in assay [10].
Turning to `CC/C(=C(\CC)c1ccc(OCC[N+](C)(C)C)cc1)c1ccc(OC)cc1`, the growth in [1] is 31.1%; in assay [2], 53%; in assay [3], 102%; in assay [4] it was 68.5%; in assay [5] it was 86.9%; in [6] it was 68.8%. The growth in [7] was 51.3%; in assay [8], 72.3%; in assay [9] it was 107%; in assay [10], 59%.
`N[C@@H](CC/[N+]([O-])=N/O)C(=O)O`: the growth in assay [1] is 101%; in assay [2], 109%; in [3], 100%; in assay [4], 105%; in assay [5], 105%; in assay [6] it was 93.3%. The growth in assay [7] is 102%; in assay [8], 98.4%; in assay [9], 103%; in assay [10] it was 94.4%.
As for `CCCCCCC(O)(c1ccc(F)cc1)C(CN1CCOCC1)c1ccccc1` (stereo not given), the growth in assay [1] was 16.9%; in assay [2], 33.5%; in assay [3], 69.8%; in assay [4], 31.7%; in assay [5] it was 76.7%; in [6], 44%. Further, the growth in assay [7] is 2.28% (active); in [8], 51.6%; in assay [9], 17.2%; in [10] it was 14.3%.
On to `CCOC(=O)c1cc2c(n1Cc1ccccc1)-c1oncc1CCC2`, for which the growth in assay [1] was 64.4%; in assay [2] it was 80.9%; in [3] it was 101%; in assay [4] it was 72.9%; in [5], 87.1%; in [6] it was 58%. Also, the growth in assay [7] is 76.6%; in [8], 76.5%; in assay [9], 52.3%; in [10], 80.7%.
Consider `Nc1ccc(-c2ccc(-c3ccccc3N)c3[nH]c4ccccc4c23)cc1`, for which the growth was 6.61% (active) in assay [1]; 33.1% in [2]; 56.7% in assay [3]; 67.7% in [4]; 28.7% in [5]; 53.7% in [6]. Moreover, the growth in assay [7] is 19.4%; in [8], 40.7%; in assay [9], -6.69% (active); in assay [10], 15.2%.
Consider `Cc1ccc(C)c(-c2csc(Nc3ccc(C)c(C)c3)n2)c1`, for which the growth in assay [1] was 2.64% (active); in assay [2], 54.5%; in assay [3], 94%; in [4], 54.5%; in assay [5], 77.8%; in assay [6], 81%. Further, the growth was 67.4% in assay [7], 57.9% in [8], 54.2% in assay [9] and 39.3% in [10].
As to `Nc1ccc(-c2nc3cc(Oc4ccc(Oc5ccc6[nH]c(-c7ccc(N)cc7)nc6c5)cc4)ccc3[nH]2)cc1`, the growth in [1] is 101%; in assay [2] it was 91.3%; in assay [3], 113%; in assay [4] it was 114%; in assay [5], 98.7%; in [6] it was 120%. Also, the growth in assay [7] is 122%; in [8], 108%; in assay [9] it was 103%; in assay [10], 77.3%.
Turning to `O=c1oc2ccc(F)cc2c(=O)n1-c1ccc(I)cc1F`, the growth is -20.4% (active) in assay [1]; 8.61% (active) in assay [2]; 22.2% in [3]; 12.4% in [4]; -4.12% (active) in assay [5]; 17.2% in assay [6]. Also, the growth in assay [7] was 8.05% (active); in assay [8], -4.95% (active); in assay [9] it was 2.32% (active); in assay [10] it was -16.2% (active).
For the compound `O=C(N/N=C/c1ccccc1Cl)C(=O)Nc1cccc(C(F)(F)F)c1`, the growth in assay [1] is 93.9%; in [2], 83%; in assay [3] it was 97.4%; in [4], 101%; in assay [5], 102%; in [6], 92.9%. For the same compound, the growth in assay [7] is 115%; in assay [8] it was 111%; in assay [9], 98.4%; in assay [10] it was 90.2%.
As for `O=C(O)CCC(=O)c1ccc(C2CCCCCC2)cc1`, the growth is 95.8% in assay [1]; 102% in [2]; 105% in assay [3]; 102% in [4]; 103% in assay [5]; 101% in assay [6]. For the same compound, the growth in assay [7] was 105%; in assay [8] it was 102%; in [9], 102%; in assay [10] it was 96.2%.
Turning to `Cn1cc([C@@H]2Nc3ccc4[nH]ncc4c3[C@H]3[C@H]4CCC(C4)[C@H]32)c(C(F)(F)F)n1`, the growth in assay [1] was 46.6%; in assay [2], 62.5%; in assay [3] it was 79.4%; in assay [4], 77.4%; in assay [5] it was 77.4%; in assay [6] it was 56.7%. In addition, the growth is 34.7% in assay [7], 34% in [8], 31.3% in assay [9] and 52.6% in [10].
`COc1ccccc1C(=O)O/N=C(\N)Cc1cccc2ccccc12`: the growth was 73.4% in assay [1]; 78.6% in assay [2]; 95.2% in assay [3]; 62.3% in [4]; 103% in [5]; 86.7% in assay [6]. The growth is 4.24% (active) in assay [7], 97% in assay [8], 69.8% in [9] and 93.3% in assay [10].
Take `COc1nc2c(c(=O)n1C)N=C1c3ccccc3C(=O)C1C(c1ccccc1)N2` (stereo not given): the growth in [1] was 92%; in assay [2] it was 100%; in [3] it was 97.1%; in assay [4], 92.8%; in assay [5], 91.4%; in assay [6], 110%. For the same compound, the growth in [7] is 74.9%; in assay [8], 105%; in assay [9] it was 73.3%; in assay [10], 85.2%.
For the compound `O=C(Nc1ccc(N2CCNCC2)cc1)c1[nH]ncc1Nc1ncnc2sc3c(c12)CCC3`, the growth in [1] is -40.6% (active); in assay [2], -43.7% (active); in [3], -88.1% (active); in [4], 15.8%; in assay [5], -27.9% (active); in assay [6], -9.21% (active). Also, the growth in [7] is -81.7% (active); in [8], -54.8% (active); in [9] it was -57.3% (active); in [10], 20.4%.
For the compound `NC(CCl)=NCCC[C@H](N)C(=O)O`, the growth is 99.6% in [1]; 99.5% in assay [2]; 105% in assay [3]; 93% in assay [4]; 105% in assay [5]; 116% in assay [6]. Besides, the growth in assay [7] was 117%; in assay [8], 99.3%; in assay [9] it was 101%; in assay [10], 98.2%.
Regarding `COc1ccc(/C=C/C(=O)c2ccc3cc(OC)c(OC)cc3c2)cc1OC`, the growth is 4.57% (active) in assay [1]; 11.4% in assay [2]; 29.6% in assay [3]; 25.5% in [4]; 63.3% in [5]; 53.8% in [6]. For the same compound, the growth was 15.5% in assay [7], 77.2% in assay [8], 11.5% in [9] and 47.5% in assay [10].
Take `COc1ccc(-c2nocc2-c2cccs2)cc1`: the growth in [1] was 124%; in assay [2] it was 110%; in assay [3], 88.9%; in assay [4] it was 99%; in [5], 105%; in [6], 102%. Moreover, the growth in assay [7] is 108%; in [8] it was 91.1%; in [9], 110%; in assay [10] it was 75.7%.
As for `CCCCNc1nc(NC(C)(C)C)nc(NC(C)(C)C)n1`, the growth is 17.7% in [1]; 59.5% in assay [2]; 62% in [3]; 55.2% in assay [4]; 81.9% in assay [5]; 51.3% in assay [6]. The growth in [7] was 54.2%; in assay [8], 67.7%; in assay [9] it was 53.3%; in assay [10] it was 45.3%.
Regarding `CN(C)CCNc1cc(-c2ccccc2)nc2ccccc12`, the growth is -8.18% (active) in assay [1]; -34.4% (active) in [2]; -39.7% (active) in [3]; -25% (active) in assay [4]; 36.4% in assay [5]; -64% (active) in [6]. The growth in [7] is -92.5% (active); in assay [8], 11.1%; in [9], -1.85% (active); in assay [10], -5.18% (active).
As for `O=C(Nc1ccc(N2CCNCC2)cc1)c1[nH]ncc1Nc1cc(Oc2ccccc2)ncn1`, the growth in assay [1] is -52.9% (active); in [2], 26.9%; in [3], -26.4% (active); in assay [4], 43.3%; in [5], 19.4%; in assay [6] it was 19.7%. The growth in assay [7] is 6.24% (active); in assay [8], 32.4%; in assay [9], 77.5%; in [10], 40%.
`Oc1c(CN2CCN(c3ccccc3F)CC2)cc(Br)c2cccnc12`: the growth was -0.421% (active) in [1]; -49% (active) in assay [2]; -19.3% (active) in assay [3]; -81% (active) in [4]; -8.19% (active) in assay [5]; -34.1% (active) in [6]. For the same compound, the growth in assay [7] was -86% (active); in assay [8], -10.3% (active); in [9], 23.8%; in [10] it was 14.3%.
As for `COc1ccc(Cn2c(Br)c3c(c2-c2cc(OC)c(OC)c(OC)c2)CCc2sc(NC(C)=O)nc2-3)cc1`, the growth in assay [1] is 53.5%; in assay [2] it was 60.4%; in assay [3], 96.8%; in assay [4], 49.8%; in assay [5], 35.5%; in [6], 6.54% (active). For the same compound, the growth in assay [7] is -14.4% (active); in assay [8], 24.6%; in assay [9], 27.1%; in assay [10] it was 37.2%.
As for `COc1ccc(C2C3=C(COC3=O)N(CCO)c3cc4c(cc32)CCC4)cc1OC` (stereo not given), the growth in [1] is 33.4%; in [2], 26.7%; in [3], 57.3%; in [4] it was 28.3%; in assay [5], 24.8%; in assay [6], 24.2%. In addition, the growth is -18.6% (active) in [7], 21.1% in [8], 31.3% in [9] and 22.6% in assay [10].
